Some test systems named below: MAP4K2; MAP4K3; MAP4K4; MAP4K5; MAPKAPK2; MAPKAPK5; MARK1; MARK2; MARK3; MARK4; MAST1; MELK; MERTK; MET.
Common to all, as to conditions: concentration: 1 μM, replicates: in singlicate; n = 1
The subject of another experiment is T1, MEK1.
T1 construct: gene MAP2K1

A further experiment concerns T2, MEK2.
T2 construct: gene MAP2K2

The test system of a further experiment is T3, MEK3.
T3 construct: gene MAP2K3

For a further experiment, the system named is T4, MEK4.
T4 construct: gene MAP2K4

The test system of a further experiment is T5, MEK5.
T5 construct: gene MAP2K5

The test system of the next experiment is T6, MEK6.
T6 construct: gene MAP2K6

Structures are written as SMILES.
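Further: KINOMEscan kinase panel screen.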

With `O=C(Nc1n[nH]c2nc(-c3cccs3)c(Br)cc12)C1CC1` [SB-735297], the “%Inh” value is listed as 0% in the experiment on MAP4K2; 0% in the experiment on MAP4K3; 0% in the experiment on MAP4K4; 0% with MAP4K5; 0% with MAPKAPK2; 10% in the experiment on MAPKAPK5. Further, the “%Inh” value in the experiment on MARK1 was determined as 1%; in the experiment with MARK2 it was 0%; in the experiment with MARK3 it was 20%; in the experiment with MARK4, 6%; in the experiment on MAST1, 26%; with MEK1, 0%. The “%Inh” value with MEK2 was 0%; in the experiment with MEK3, 34%; in the experiment with MEK4, 99.3%; with MEK5 it was 68%; in the experiment with MEK6, 0%; with MELK, 15%. Also, the “%Inh” value in the experiment with MERTK was 15%; in the experiment on MET, 0%.
With `O=C(Nc1n[nH]c2nc(-c3ccco3)c(Br)cc12)C1CCN(Cc2ccccc2)C1.O=C(O)[C@H](O)[C@@H](O)C(=O)O` (stereo not shown) [SB-742034], the “%Inh” value worked out at 14% in the experiment with MAP4K2; 2% in the experiment with MAP4K3; 0% in the experiment with MAP4K4; 0% in the experiment with MAP4K5; 5% with MAPKAPK2; 5% in the experiment on MAPKAPK5. For the same molecule, the “%Inh” value in the experiment with MARK1 stood at 27%; in the experiment on MARK2, 14%; with MARK3 it was 0%; in the experiment with MARK4 it was 14%; in the experiment on MAST1, 13%; in the experiment on MEK1, 1%. The “%Inh” value turned out to be 25% in the experiment on MEK2; 21% in the experiment on MEK3; 20% with MEK4; 32% in the experiment on MEK5; 16% in the experiment with MEK6; 2% with MELK. Also, the “%Inh” value in the experiment on MERTK and with MET was 0% each time.
On to `COc1ccc(Nc2nccc(-c3ccc(NC(=O)c4cc5cc(F)ccc5[nH]4)cc3)n2)cc1` [GSK1229496], for which the “%Inh” value in the experiment with MAP4K2, in the experiment on MAP4K3, in the experiment with MAP4K4, with MAP4K5, in the experiment on MAPKAPK2 and in the experiment with MAPKAPK5 was 0% in each case. Moreover, the “%Inh” value in the experiment on MARK1, in the experiment on MARK2, with MARK3, in the experiment on MARK4, with MAST1 and with MEK1 was 0% throughout. The “%Inh” value turned out to be 0% in the experiment on MEK2; 20% in the experiment with MEK3; 0% in the experiment with MEK4; 6% in the experiment on MEK5; 0% with MEK6; 0% in the experiment on MELK. In addition, the “%Inh” value in the experiment on MERTK came to 18%; in the experiment with MET, 0%.
For the molecule `Fc1ccc(-c2nn3cccc(F)c3c2-c2ccncc2)cc1` [GW475620], the “%Inh” value amounted to 0% in the experiment on MAP4K2; 10% in the experiment with MAP4K3; 47% in the experiment on MAP4K4; 24% in the experiment with MAP4K5; 29% in the experiment on MAPKAPK2; 0% in the experiment on MAPKAPK5. The “%Inh” value is on record as 1% in the experiment with MARK1; 0% in the experiment with MARK2; 0% with MARK3; 4% in the experiment on MARK4; 0% in the experiment with MAST1; 0% in the experiment with MEK1. For the same molecule, the “%Inh” value in the experiment with MEK2 stood at 0%; in the experiment with MEK3, 0%; in the experiment with MEK4, 29%; with MEK5, 8%; with MEK6, 0%; in the experiment with MELK, 41%. Moreover, the “%Inh” value in the experiment with MERTK is 3%; in the experiment with MET, 0%.
Regarding `COC(=O)C(Cc1ccccc1)NC(=O)NC1CCN(c2ccnc(Nc3ccc(F)cc3)n2)C1` (stereo not shown) [GSK1379714], the “%Inh” value was determined as 0% with MAP4K2; 0% in the experiment on MAP4K3; 9% in the experiment with MAP4K4; 3% with MAP4K5; 21% in the experiment with MAPKAPK2; 0% in the experiment with MAPKAPK5. The “%Inh” value was 0% in the experiment on MARK1; 8% in the experiment with MARK2; 0% with MARK3; 4% in the experiment with MARK4; 42% in the experiment with MAST1; 35% with MEK1. The “%Inh” value is recorded as 0% in the experiment on MEK2; 31% in the experiment with MEK3; 0% in the experiment with MEK4; 54% in the experiment with MEK5; 4% in the experiment on MEK6; 40% with MELK. Further, the “%Inh” value in the experiment with MERTK and in the experiment on MET was 0% throughout.
Consider `Fc1ccc(-c2nc3n(c2-c2ccncc2)CCS3)cc1` [GI98581], for which the “%Inh” value is reported as 0% with MAP4K2; 0% with MAP4K3; 26% with MAP4K4; 11% with MAP4K5; 1% in the experiment on MAPKAPK2; 0% with MAPKAPK5. Further, the “%Inh” value in the experiment with MARK1 was found to be 0%; in the experiment with MARK2, 0%; with MARK3 it was 0%; in the experiment with MARK4 it was 12%; in the experiment on MAST1, 0%; in the experiment on MEK1, 0%. Further, the “%Inh” value in the experiment with MEK2 is 0%; in the experiment with MEK3, 0%; in the experiment with MEK4 it was 12%; in the experiment on MEK5 it was 14%; in the experiment on MEK6, 0%; in the experiment with MELK, 5%. The “%Inh” value in the experiment with MERTK worked out at 12%; in the experiment on MET, 0%.
In the case of `CCn1c(-c2ccccc2)nc2cnccc21` [SB-733416], the “%Inh” value with MAP4K2 is 0%; in the experiment on MAP4K3, 9%; in the experiment with MAP4K4, 18%; with MAP4K5 it was 8%; in the experiment with MAPKAPK2, 34%; in the experiment on MAPKAPK5 it was 0%. In addition, the “%Inh” value came to 13% with MARK1; 0% with MARK2; 10% in the experiment on MARK3; 26% in the experiment on MARK4; 0% in the experiment with MAST1; 0% with MEK1. For the same molecule, the “%Inh” value is 0% in the experiment on MEK2; 0% with MEK3; 25% with MEK4; 37% with MEK5; 0% in the experiment with MEK6; 0% in the experiment with MELK. Further, the “%Inh” value was determined as 24% in the experiment with MERTK and 0% in the experiment with MET.
Take `COc1ccc2cc(-c3nc(-c4ccccc4C(C)C)[nH]c3-c3ccncc3)ccc2c1` [SB-660566]: the “%Inh” value with MAP4K2 is on record as 0%; in the experiment with MAP4K3 it was 0%; in the experiment on MAP4K4, 31%; in the experiment on MAP4K5, 3%; in the experiment on MAPKAPK2, 16%; with MAPKAPK5, 0%. The “%Inh” value is 7% in the experiment with MARK1; 0% in the experiment on MARK2; 0% in the experiment with MARK3; 3% in the experiment with MARK4; 2% with MAST1; 0% with MEK1. Besides, the “%Inh” value in the experiment with MEK2 turned out to be 0%; in the experiment on MEK3, 0%; in the experiment on MEK4, 65%; in the experiment on MEK5 it was 11%; with MEK6, 45%; with MELK, 26%. Besides, the “%Inh” value in the experiment with MERTK was 33%; in the experiment with MET, 0%.
Regarding `COc1cccc(NC(=O)Nc2ccc(C)c(-c3ccc(C(=O)Nc4ccncc4)cc3)c2)c1` [GSK1398474], the “%Inh” value worked out at 0% in the experiment with MAP4K2; 0% in the experiment on MAP4K3; 24% in the experiment with MAP4K4; 16% in the experiment with MAP4K5; 5% in the experiment with MAPKAPK2; 0% with MAPKAPK5. In addition, the “%Inh” value turned out to be 94.1% in the experiment on MARK1; 18% in the experiment with MARK2; 0% with MARK3; 20% with MARK4; 0% in the experiment with MAST1; 0% with MEK1. The “%Inh” value with MEK2 is 0%; with MEK3, 0%; in the experiment with MEK4, 42%; in the experiment with MEK5 it was 8%; with MEK6, 0%; in the experiment on MELK, 0%. Besides, the “%Inh” value in the experiment with MERTK is given as 35%; in the experiment with MET, 16%.
For the molecule `CS(=O)(=O)Cc1ccc(Nc2nccc(-c3c(-c4cccc(NC(=O)C5CCCCC5)c4)nn4ncccc34)n2)cc1` [GSK350559], the “%Inh” value in the experiment on MAP4K2 was determined as 36%; in the experiment with MAP4K3 it was 0%; in the experiment on MAP4K4, 0%; in the experiment with MAP4K5, 10%; with MAPKAPK2, 0%; in the experiment with MAPKAPK5 it was 39%. Moreover, the “%Inh” value was 37% in the experiment on MARK1; 0% in the experiment on MARK2; 0% in the experiment with MARK3; 5% in the experiment on MARK4; 39% in the experiment on MAST1; 32% in the experiment with MEK1. Moreover, the “%Inh” value came out at 19% in the experiment with MEK2; 42% in the experiment on MEK3; 16% with MEK4; 98.3% in the experiment with MEK5; 0% in the experiment on MEK6; 0% in the experiment with MELK. Also, the “%Inh” value is 12% in the experiment with MERTK and 10% with MET.
Consider `COc1ccc(Nc2nccc(N3CCC(NC(=O)c4cc5ccccc5s4)C3)n2)cc1` (stereo not shown) [GSK1379738], for which the “%Inh” value in the experiment with MAP4K2 was found to be 0%; with MAP4K3, 2%; in the experiment with MAP4K4, 0%; in the experiment on MAP4K5, 0%; with MAPKAPK2 it was 0%; with MAPKAPK5, 0%. The “%Inh” value was 0% with MARK1; 0% with MARK2; 3% in the experiment with MARK3; 0% with MARK4; 0% in the experiment on MAST1; 0% with MEK1. Besides, the “%Inh” value worked out at 0% with MEK2; 0% with MEK3; 23% with MEK4; 10% with MEK5; 0% in the experiment on MEK6; 0% in the experiment with MELK. The “%Inh” value in the experiment on MERTK and with MET was 0% each time.

These data come from paper PMC5540273 (PLoS ONE, 2017).
